“And” between values parts separate entries of the source, which are not always exact repeats. Equal entries are not always repeated. Some compounds were tested as several samples or in several runs, with calls that do not always agree. The source made the active and inactive calls. Unless noted, no rule for the calls is given here.

As usually defined, the viability is a read-out of living cells in per cent, often relative to untreated cells. By inhibition is commonly meant the change of the read-out against control, counted positive when it falls.

Assay [1] is described as follows: P. berghei load reduction in hepatocytes – cell-based, HepG2, luciferase luminescence, HepG2 viability, primary screen (AID 624349; in the data active = parasite load remaining mostly below about 12%, no sharp cut-off; inactive = mostly above about 10%;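 also: 100% = mean of DMSO negative control wells on the same plate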). As to conditions: P. berghei liver stage in HepG2, luciferase luminescence, concentration not given here; parasite load remaining: stronger effect = lower value; viability: measured here: HepG2 viability without parasites.
A short description of assay [2]: signal quenchers or enhancers, Cy5 substrate/SSB – biochemical, NIH Clinical Collection, E. coli SSB, artefact control for HCV NS3 helicase inhibitor project (AID 743268). As to conditions: Cy5-oligo bound E. coli SSB, fluorescence interference.
Assay [3] has as its system Hepatitis C virus NS3 helicase. The experiment in a line: blockers of NS3h binding to DNA – biochemical, fluorescence polarization, NIH Clinical Collection, primary screen (AID 743270). As to conditions: NS3 helicase binding to Cy5-dT15 DNA, stronger effect = higher value, concentration not given here.
Assay [4] deals with Single-stranded DNA-binding protein (Escherichia coli (strain K12)) (UniProt P0AGE0). Nature of the assay: SSB-ssDNA binding inhibitors – biochemical, fluorescence polarization, NIH Clinical Collection, counter-screen for HCV NS3 helicase inhibitor project (AID 743271; in the data active = inhibition above about 28%). As to conditions: E. coli SSB-DNA binding, stronger effect = higher value, concentration not given here. Background: Fluorescence polarisation rises when a labelled molecule tumbles more slowly, as on binding a larger partner.

A short description of assay [5]: compounds distorting NS3 helicase fluorescence signal – biochemical, NIH Clinical Collection, artefact control for HCV NS3 helicase inhibitor project (AID 743272).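 Also: HCV NS3 helicase with a Cy5 labelled single stranded DNA probe.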 Conditions: fluorescence interference counterscreen, HCV NS3 helicase assay; stronger effect = lower value.
The subject of assay [6] is Neuropilin-2 / VEGF-C interaction (human). The experiment in a line: small molecules blocking Neuropilin-2/VEGF-C interaction – biochemical, microplate binding format, z-score (AID 743281). Conditions: microplate NRP2/VEGF-C binding assay; stronger effect = lower value.
A short description of assay [7]: Wnt pathway potentiators raising nuclear beta-catenin – imaging, WNT3A-conditioned medium, mouse C2C12, NPC library, primary screen (AID 1117326; in the data active = nuclear beta-catenin stimulation mostly above about 4.2%, no sharp cut-off; inactive = mostly below about 10%). Conditions: stronger effect = higher value.

As for `OCCOCCN1CCN(C2=Nc3ccccc3Sc3ccccc32)CC1`, the parasite load remaining in assay [1] was 49.4% (inactive) and 94% (inactive) and 56.9% (inactive). The viability in assay [1] is 95.1% and 77.7% and 206%. In addition, the fluorescence ratio in assay [2] was 1.02 (inactive); in assay [5], 0.95 (inactive). In addition, the inhibition in assay [3] is 1.98% (inactive); in assay [4] it was 1.44% (inactive). For the same molecule, the z-score in assay [6] was 0.105 (inactive). The nuclear beta-catenin stimulation is 3.8% (inactive) in assay [7] (at 10 µM) and 2.1% in assay [7] (stimulation, at 2 µM).

For `Nc1nc(N)nc(-c2cc(Cl)ccc2Cl)n1`, in assay [1], the parasite load remaining is 141% (inactive) and 22.8% (inactive). In addition, the viability in assay [1] is 129% and 67.5%. In addition, the fluorescence ratio in assay [2] was 1.05 (inactive); in assay [5], 1.02 (inactive). Further, the inhibition in assay [3] is -1.19% (inactive); in assay [4] it was 2.21% (inactive). The z-score in assay [6] was 0.00875 (inactive). The nuclear beta-catenin stimulation in assay [7] (at 10 µM) was 0.6% (inactive); in assay [7] (stimulation, at 2 µM) it was 0.3%.

On to `CCN1CC(CCN2CCOCC2)C(c2ccccc2)(c2ccccc2)C1=O` (stereo unspecified), for which, in assay [1], the parasite load remaining is 66% (inactive). Further, in assay [1], the viability was 70.6%. The results for the fluorescence ratio in assay [2] and in assay [5] were 0.9 (inactive) and 0.88 (inactive), respectively. The inhibition in assay [3] was -8.95% (inactive); in assay [4], 5.91% (inactive). Further, in assay [6], the z-score is -0.0578 (inactive). For the same molecule, the nuclear beta-catenin stimulation in assay [7] (at 10 µM) is -1.3% (inactive); in assay [7] (stimulation, at 2 µM) it was -3.1%.

For the molecule `CN(C/C=C/C#CC(C)(C)C)Cc1cccc2ccccc12`, the parasite load remaining in assay [1] is 40.7% (inactive) and 65.8% (inactive) and 43.2% (inactive). Also, in assay [1], the viability was 99.2% and 68.9% and 104%. Further, the fluorescence ratio in assay [2] is 1.06 (inactive); in assay [5] it was 1 (inactive). Besides, the inhibition in assay [3] is 1.19% (inactive); in assay [4] it was 4.52% (inactive). Besides, the z-score in assay [6] is 0.0743 (inactive). Further, the nuclear beta-catenin stimulation was 5.3% (inactive) in assay [7] (at 10 µM) and 2.6% in assay [7] (stimulation, at 2 µM).

In the case of `CCOC(=O)C1=C(C)NC(C)=C(C(=O)OCC)C1c1ccccc1/C=C/C(=O)OC(C)(C)C`, in assay [1], the parasite load remaining was -0.13% (active) and 24.4% (inactive). Also, the viability in assay [1] was 74.1% and 104%. Besides, the fluorescence ratio in assay [2] and in assay [5] was 0.9 (inactive) throughout. Moreover, the values for the inhibition in assay [3] and in assay [4] were 3.28% (inactive) and 3.54% (inactive), respectively. Besides, in assay [6], the z-score was -0.248 (inactive). Also, the nuclear beta-catenin stimulation was 3% (inactive) in assay [7] (at 10 µM) and 1.2% in assay [7] (stimulation, at 2 µM).

Take `CC(Cc1ccccc1)(NC(=O)CN)c1ccccc1` (stereo unspecified): the parasite load remaining in assay [1] is 118% (inactive). Further, the viability in assay [1] is 74.8%. Moreover, the fluorescence ratio in assay [2] was 1.07 (inactive); in assay [5] it was 1.03 (inactive). In addition, the inhibition in assay [3] was 5.15% (inactive); in assay [4], 6.83% (inactive). Besides, in assay [6], the z-score was 1.57 (inactive). Also, the nuclear beta-catenin stimulation in assay [7] (at 10 µM) is 0.8% (inactive); in assay [7] (stimulation, at 2 µM), 0%.

`COc1cc(C)c(Cc2cnc(N)nc2N)cc1OC`: the parasite load remaining in assay [1] is 28% (inactive). In addition, the viability in assay [1] amounted to 73.1%. Besides, the fluorescence ratio in assay [2] is 1.02 (inactive); in assay [5], 0.95 (inactive). Besides, the inhibition in assay [3] is 1.98% (inactive); in assay [4] it was 2.21% (inactive). Also, in assay [6], the z-score is -0.323 (inactive). The nuclear beta-catenin stimulation in assay [7] (at 10 µM) is -0.5% (inactive); in assay [7] (stimulation, at 2 µM), 0.4%.

As for `NC1CCN(c2nc3c(cc2F)c(=O)c(C(=O)O)cn3-c2ccc(F)cc2F)C1` (stereo unspecified), the parasite load remaining in assay [1] is 96.2% (inactive) and 26.3% (inactive). Moreover, the viability in assay [1] was 82.6% and 76%. Besides, the fluorescence ratio was 0.97 (inactive) in assay [2] and 0.98 (inactive) in assay [5]. In addition, the inhibition in assay [3] was -5.15% (inactive); in assay [4], 9.91% (inactive). Also, the z-score in assay [6] was -1.29 (inactive). Further, the nuclear beta-catenin stimulation is 1% (inactive) in assay [7] (at 10 µM) and 0.1% in assay [7] (stimulation, at 2 µM).

For `CCCN1CCCC[C@H]1C(=O)Nc1c(C)cccc1C`, the parasite load remaining in assay [1] is 68.8% (inactive). Moreover, in assay [1], the viability turned out to be 69.6%. Besides, the values for the fluorescence ratio in assay [2] and in assay [5] were 0.98 (inactive) and 0.92 (inactive), respectively. Moreover, the inhibition is -5.46% (inactive) in assay [3] and -2.76% (inactive) in assay [4]. In addition, the z-score in assay [6] was 0.543 (inactive). For the same molecule, the nuclear beta-catenin stimulation in assay [7] (at 10 µM) was 0.3% (inactive); in assay [7] (stimulation, at 2 µM), -1.3%.

As to `COc1ccc(C(=O)NCc2ccc(OCCN(C)C)cc2)cc1OC`, the parasite load remaining in assay [1] is 97.5% (inactive) and 24.6% (inactive). In assay [1], the viability is 80.4% and 69%. The fluorescence ratio in assay [2] was 1.04 (inactive); in assay [5] it was 1.05 (inactive). Also, the results for the inhibition in assay [3] and in assay [4] were 1.19% (inactive) and 2.98% (inactive), respectively. For the same molecule, in assay [6], the z-score was -0.08 (inactive). In addition, the nuclear beta-catenin stimulation is -0.3% (inactive) in assay [7] (at 10 µM) and 1% in assay [7] (stimulation, at 2 µM).

On to `COc1cc(C(=O)NS(=O)(=O)c2ccccc2C)ccc1Cc1cn(C)c2ccc(NC(=O)OC3CCCC3)cc12`, for which the parasite load remaining in assay [1] was 103% (inactive) and 39.6% (inactive). Further, the viability in assay [1] is 73.8% and 104%. For the same molecule, the fluorescence ratio in assay [2] is 0.99 (inactive); in assay [5], 1.03 (inactive). Besides, the inhibition was 16.2% (active) in assay [3] and 25.3% (inactive) in assay [4]. Moreover, the z-score in assay [6] is -5.32 (active). For the same molecule, the nuclear beta-catenin stimulation is 0.1% (inactive) in assay [7] (at 10 µM) and 0.4% in assay [7] (stimulation, at 2 µM).

Regarding `COc1ccc(CN2CCN(C(c3ccc(F)cc3)c3ccc(F)cc3)CC2)c(OC)c1OC`, the parasite load remaining in assay [1] is 0.425% (inactive) and 2.35% (inactive). The viability in assay [1] is 59.6% and 66%. Further, the fluorescence ratio in assay [2] was 1 (inactive); in assay [5], 0.91 (inactive). Also, the inhibition in assay [3] is 1.19% (inactive); in assay [4] it was 7.6% (inactive). Further, in assay [6], the z-score is 0.136 (inactive). Besides, the nuclear beta-catenin stimulation in assay [7] (at 10 µM) was 8.4% (inactive); in assay [7] (stimulation, at 2 µM), 5.6%.

On to `Nc1nc2c(ncn2CCC(CO)CO)c(=O)[nH]1`, for which the parasite load remaining in assay [1] is 89.5% (inactive) and 22.2% (inactive). In addition, the viability in assay [1] is 82.6% and 70.5%. Moreover, the results for the fluorescence ratio in assay [2] and in assay [5] were 1.05 (inactive) and 1.01 (inactive), respectively. Also, the inhibition is 2.77% (inactive) in assay [3] and -1.64% (inactive) in assay [4]. For the same molecule, the molecule was called inactive in assay [6]. In addition, the nuclear beta-catenin stimulation in assay [7] (at 10 µM) is 0.5% (inactive); in assay [7] (stimulation, at 2 µM), 1.8%.

As for `CC(=O)Nc1ccc(CC(=O)O)cc1`, the parasite load remaining in assay [1] is 119% (inactive). Besides, the viability in assay [1] came to 78.7%. The fluorescence ratio in assay [2] is 1.02 (inactive); in assay [5] it was 0.93 (inactive). In addition, the inhibition in assay [3] was 0.4% (inactive); in assay [4] it was -2.41% (inactive). The z-score in assay [6] is -0.00496 (inactive). In addition, the nuclear beta-catenin stimulation in assay [7] (at 10 µM) was -0.2% (inactive); in assay [7] (stimulation, at 2 µM), 0.4%.

Values taken from PubChem BioAssay.
